Source: PubChem BioAssay AID1159580 (chemical genetic matrix, 2015)
About 2,000 (36%) of roughly 5,500 compounds were called active. Another 18% or so got no clear call; they are omitted. No stated cut-off is given here; in the data, active means normalized growth mostly below about 0.91 (no sharp cut-off); inconclusive means no clear call, values can overlap the other calls; inactive means mostly above about 0.92. Some of the results follow.

Assay: chemical genetic growth profiling, strain panel (AID 1159580);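 further: tested at 20 µM; growth read once vehicle control cultures reached saturation at 30 °C; 1 = growth at the plate median or of vehicle wells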
Details: S. cerevisiae deletion strains, growth OD
[1] = locus YHR030C, strain SLT2, stronger effect = lower value

Measured: normalized growth

CC12CCC3C4CCC(=O)C=C4CCC3C1CCC2=O (configuration not stated)
active: locus YLR039C, strain RIC1, stronger effect = lower value 0.786 | locus YLR262C, strain YPT6, stronger effect = lower value 0.737
inactive: locus YAL013W, strain DEP1, stronger effect = lower value 1.01 | locus YBR229C, strain ROT2, stronger effect = lower value 1.01 | locus YDL101C, strain DUN1, stronger effect = lower value 1 | locus YDR150W, strain NUM1, stronger effect = lower value 0.995 | locus YEL061C, strain CIN8, stronger effect = lower value 1.01 | locus YGR078C, strain PAC10, stronger effect = lower value 1.01 | locus YGR229C, strain SMI1, stronger effect = lower value 1.01 | [1] 0.898 | locus YHR087W, strain rtc3, stronger effect = lower value 1.03 | locus YJR043C, strain POL32, stronger effect = lower value 1.02 | locus YJR075W, strain HOC1, stronger effect = lower value 1.02 | locus YLR058C, strain SHM2 (second series), stronger effect = lower value 1.01 | locus YLR085C, strain ARP6, stronger effect = lower value 1.02 | locus YML094W, strain GIM5, stronger effect = lower value 0.994 | locus YMR219W, strain ESC1, stronger effect = lower value 1.01 | locus YMR263W, strain SAP30, stronger effect = lower value 0.999 | locus YMR307W, strain GAS1, stronger effect = lower value 0.989 | locus YNL153C, strain GIM3, stronger effect = lower value 0.991 | locus YNL298W, strain CLA4 (second series), stronger effect = lower value 1.01 | locus YNL322C, strain KRE1, stronger effect = lower value 1.02 | locus YNR030W, strain Alg12, stronger effect = lower value 0.998 | locus YOL006C, strain TOP1, stronger effect = lower value 0.971 | locus YPL055C, strain LGE1, stronger effect = lower value 1.02 | locus YPL241C, strain CIN2, stronger effect = lower value 1.01 | locus YPR135W, strain CTF4, stronger effect = lower value 0.897

C#C[C@]1(OC(C)=O)CCC2C3CCC4=C/C(=N\O)CCC4C3CC[C@@]21CC (some centres not stated)
active: locus YAL021C, strain ccr4, stronger effect = lower value 0.823 | locus YAL030W, strain snc1, stronger effect = lower value 0.582 | locus YBL061C, strain skt5, stronger effect = lower value 0.514 | locus YBR009C, strain hhf1, stronger effect = lower value 0.403 | locus YBR023C, strain chs3, stronger effect = lower value 0.612 | locus YBR231C, strain swc5, stronger effect = lower value 0.333 | locus YBR279W, strain paf1, stronger effect = lower value 0.879 | locus YCL011C, strain gbp2, stronger effect = lower value 0.476 | locus YCL016C, strain dcc1, stronger effect = lower value 0.77 | locus YCR088W, strain abp1, stronger effect = lower value 0.898 | locus YDL005C, strain med2, stronger effect = lower value 0.41 | locus YDL040C, strain nat1, stronger effect = lower value 0.726 | locus YDR069C, strain doa4, stronger effect = lower value 0.367 | locus YDR137W, strain rgp1, stronger effect = lower value 0.242 | locus YDR159W, strain sac3, stronger effect = lower value 0.267 | locus YDR195W, strain ref2 0.269 | locus YDR297W, strain sur2, stronger effect = lower value 0.716 | locus YDR335W, strain msn5, stronger effect = lower value 0.866 | locus YDR392W, strain spt3, stronger effect = lower value 0.193 | locus YEL003W, strain gim4, stronger effect = lower value 0.759 | locus YER015W, strain faa2, stronger effect = lower value 0.918 | locus YER016W, strain bim1, stronger effect = lower value 0.599 | locus YER155C, strain BEM2 (second series), stronger effect = lower value 0.737 | locus YFR010W, strain ubp6, stronger effect = lower value 0.761 | locus YGL167C, strain pmr1, stronger effect = lower value 0.682 | locus YGL173C, strain kem1, stronger effect = lower value 0.817 | locus YGL240W, strain doc1, stronger effect = lower value 0.782 | locus YGL253W, strain hxk2, stronger effect = lower value 0.71 | locus YHR013C, strain ard1, stronger effect = lower value 0.315 | locus YHR027C, strain rpn1, stronger effect = lower value 0.725 | [1] 0.671 | locus YHR079C, strain IRE1, stronger effect = lower value 0.707 | locus YHR142W, strain chs7, stronger effect = lower value 0.776 | locus YJL095W, strain BCK1 (second series), stronger effect = lower value 0.503 | locus YJL095W, strain BCK1, stronger effect = lower value 0.605 | locus YJL129C, strain trk1, stronger effect = lower value 0.56 | locus YJL164C, strain tpk1, stronger effect = lower value 0.469 | locus YJL166W, strain qcr8, stronger effect = lower value 0.344 | locus YJL187C, strain SWE1, stronger effect = lower value 0.582 | locus YKL160W, strain elf1, stronger effect = lower value 0.495 | locus YLL001W, strain dnm1, stronger effect = lower value 0.826 | locus YLL026W, stronger effect = lower value 0.461 | locus YLL041C, strain sdh2, stronger effect = lower value 0.775 | locus YLR027C, strain aat2, stronger effect = lower value 0.513 | locus YLR113W, strain HOG1, stronger effect = lower value 0.305 | locus YLR221C, strain rsa3, stronger effect = lower value 0.638 | locus YLR258W, strain gsy2, stronger effect = lower value 0.495 | locus YLR262C, strain YPT6 (second series), stronger effect = lower value 0.18 | locus YLR320W, strain mms22, stronger effect = lower value 0.558 | locus YLR342W, strain FKS1, stronger effect = lower value 0.518 | locus YLR370C, strain arc18, stronger effect = lower value 0.785 | locus YML120C, strain ndi1, stronger effect = lower value 0.471 | locus YMR058W, strain fet3, stronger effect = lower value 0.89 | locus YMR125W, strain sto1, stronger effect = lower value 0.884 | locus YMR205C, strain PFK2, stronger effect = lower value 0.358 | locus YMR231W, strain pep5, stronger effect = lower value 0.45 | locus YNL071W, strain lat1, stronger effect = lower value 0.476 | locus YNL209W, strain ssb2, stronger effect = lower value 0.846 | locus YOR001W, strain rrp6, stronger effect = lower value 0.767 | locus YOR070C, strain gyp1, stronger effect = lower value 0.394 | locus YOR083W, strain WHI5, stronger effect = lower value 0.619 | locus YOR106W, strain vam3, stronger effect = lower value 0.281 | locus YOR231W, strain MKK1, stronger effect = lower value 0.673 | locus YOR265W, strain rbl2, stronger effect = lower value 0.668 | locus YOR270C, strain vph1, stronger effect = lower value 0.512 | locus YOR290C, strain snf2, stronger effect = lower value 0.563 | locus YPL051W, strain arl3, stronger effect = lower value 0.456 | locus YPL078C, strain atp4, stronger effect = lower value 0.835 | locus YPL106C, strain sse1, stronger effect = lower value 0.824 | locus YPL240C, strain hsp82, stronger effect = lower value 0.604 | locus YPL256C, strain CLN2, stronger effect = lower value 0.752
inactive: locus YAL026C, strain drs2, stronger effect = lower value 0.921 | locus YBR171W, strain sec66, stronger effect = lower value 0.944 | locus YCL061C, strain MRC1, stronger effect = lower value 0.94 | locus YCL069W, strain vba3, stronger effect = lower value 0.984 | locus YDR001C, strain nth1, stronger effect = lower value 0.998 | locus YDR334W, strain swr1, stronger effect = lower value 1 | locus YEL037C, strain rad23, stronger effect = lower value 0.993 | locus YEL061C, strain CIN8 (second series), stronger effect = lower value 0.996 | locus YER111C, strain swi4, stronger effect = lower value 1.01 | locus YGL227W, strain vid30, stronger effect = lower value 0.97 | locus YJL092W, strain hpr5, stronger effect = lower value 0.941 | locus YJL115W, strain asf1, stronger effect = lower value 1.01 | locus YJL154C, strain vps35, stronger effect = lower value 0.994 | locus YJR066W, strain TOR1, stronger effect = lower value 0.863 | locus YKR026C, strain gcn3, stronger effect = lower value 0.99 | locus YKR091W, strain srl3, stronger effect = lower value 0.941 | locus YLR357W, strain rsc2, stronger effect = lower value 0.937 | locus YLR384C, strain iki3, stronger effect = lower value 1.01 | locus YMR129W, stronger effect = lower value 0.986 | locus YNL183C, strain NPR1, stronger effect = lower value 0.84 | locus YNL248C, strain rpa49, stronger effect = lower value 0.996 | locus YNL322C, strain KRE1 (second series), stronger effect = lower value 1.01 | locus YNR049C, strain mso1, stronger effect = lower value 0.987 | locus YOR080W, strain dia2, stronger effect = lower value 0.917
